{"source": "PubChem BioAssay AID720651", "about": "(The Scripps Research Institute Molecular Screening Center, 2013)", "assay": "binds r(CAG) RNA repeats in late stage dose response, late-stage follow-up, biochemical, fluorescence, dose response, powder samples (AID 720651)", "details": "r(CAG) RNA TO-PRO-1 dye displacement", "note": "The other results are listed elsewhere or left out. Activity calls are given as the source filed them. No rule for the calls is given here."}
{"smiles": "O=C1CC(=O)N(Cc2ccccc2)C(=O)N1CCCCCCN1C(=O)CC(=O)N(Cc2ccccc2)C1=O", "values": [{"measurement": "IC50", "value": "1.44 µM (active)"}]}
